High-throughput results as filed in PubChem.
MOR-DOR ag: OPRM1-OPRD1 heterodimerization agonism. P35372+P41143. cells, luminescence. activation, % at 9.3 µM. 340,000 compounds, 0.3% hits. AID 504326;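 also: 0% = vehicle-treated cells and 100% = reference agonist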
HTR5A inv ctr: HTR5A inverse agonism, opioid heterodimer counter-screen. AID 504634. 340,000 compounds, 0.083% hits. P47898. HTR5A cell line, luminescence. inhibition, % at 9.3 µM; in the data active = inhibition mostly above about 23%, no sharp cut-off; inactive = mostly below about 18%;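 also: 0% = cells with DMSO and 100% = no-cell wells with DMSO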
Target sequence (P47898 whole entry, looked up): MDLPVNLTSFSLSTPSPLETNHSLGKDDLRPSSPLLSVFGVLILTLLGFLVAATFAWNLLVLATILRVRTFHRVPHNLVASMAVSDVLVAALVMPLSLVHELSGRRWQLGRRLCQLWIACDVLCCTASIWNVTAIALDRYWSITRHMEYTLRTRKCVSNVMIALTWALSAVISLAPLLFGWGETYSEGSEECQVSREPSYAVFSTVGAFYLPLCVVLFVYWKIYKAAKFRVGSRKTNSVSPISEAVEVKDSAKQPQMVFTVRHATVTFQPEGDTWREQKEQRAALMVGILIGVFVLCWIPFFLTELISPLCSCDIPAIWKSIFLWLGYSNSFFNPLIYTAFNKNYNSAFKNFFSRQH
HTR5A ag: counter-screen for OPRM1-OPRD1 agonists: human HTR5A agonism. P47898. HTR5A agonist assay, luminescence, cell-based. activation, % at 9.3 µM. 340,000 compounds, 0.61% hits. AID 504692; in the data active = activation mostly above about 9.5%, no sharp cut-off; inactive = mostly below about 7.6%;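 also: 0% = cells with vehicle only and 100% = reference agonist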
MOR-DOR inv ag: mu-delta opioid heterodimer inverse agonism. inhibition, % at 9.3 µM. 340,000 compounds, 0.21% hits. cell-based MOR-DOR heterodimer luminescence. AID 504357; in the data active = inhibition above about 22%, passing the limit was not always enough;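 also: 0% = cells with DMSO and 100% = wells without cells with DMSO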
MOR-DOR ag conf: OPRM1-OPRD1 heterodimer agonism, confirmation | shares compounds with MOR-DOR ag | cells, MOR-DOR heterodimerization, luminescence complementation | activation, % at 9.3 µM | 830 compounds, 45% hits | AID 504904;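 also: 0% = vehicle-treated cells and 100% = reference agonist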
HTR5A ag counter: activates human HTR5A in OPRM1-OPRD1 agonist counter-screen | 830 compounds, 8% hits | HTR5A agonist counterscreen, cell luminescence | shares compounds with MOR-DOR ag | activation, % at 9.3 µM; in the data active = activation above about 17%;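 also: 0% = vehicle-treated cells and 100% = reference agonist response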
Starred values were filed as active, the others as inactive; i = inactive; · = not tested or not shown. Most compounds without a hit are left out; they make up all but 1.1% or so of the library. Rule as the data show it, unless noted: active = activation above about 18%; inactive = the rest.

SMILES	MOR-DOR ag	HTR5A inv ctr	HTR5A ag	MOR-DOR inv ag	MOR-DOR ag conf	HTR5A ag counter
CC1=CC(C)(C)N=C(Nc2nc(C)c3cc(C)cc(C)c3n2)N1	19*	12	5	-94	21*	2
O=C(c1sc2ccccc2c1Cl)N(Cc1ccccc1)C1CCS(=O)(=O)C1 (stereo unspecified)	29*	0	-2	-146	27*	5
C[C@H](CO)N1C[C@H](C)[C@@H](CN(C)S(=O)(=O)c2ccccc2)Oc2c(NC(=O)Nc3ccc4c(c3)OCO4)cccc2C1=O	-3	-5	1	12	·	·
O=C(NCCCc1ccccc1)C(=O)NCC1OCCN1S(=O)(=O)c1cc(F)ccc1F (stereo unspecified)	-3	10	2	17	·	·
Cc1cc(/C=C2/C(=O)NN(c3ccccc3)C2=O)c(C)n1-c1cccc(O)c1	20*	-1	1	-143	-1	-3
Cc1ccc2c(NC(=S)NC(=O)c3ccccc3)cccc2n1	-7	16	5	24	·	·
COc1ccc(CNCc2cn(-c3cccc(F)c3)nc2-c2ccc(C)o2)cc1	120*	1	0	i	0	0
CCc1ccc(C(=O)c2cnc3ccc(OC)cc3c2N2CCN(CC)CC2)cc1	111*	7	-3	i	-1	-1
CC(C)CCNC(=O)Cc1csc(-c2ccccc2)n1	1	-1	0	-4	·	·
CC(=O)c1ccc(OCCCC(=O)NCC(c2ccco2)N(C)C)cc1 (stereo unspecified)	-3	-11	4	14	·	·
Cc1cc(/C=C2/C(=O)NN(c3ccccc3)C2=O)c(C)n1-c1ccc(O)cc1	61*	9	-3	-314	50*	-5
Cc1cccc(NC(=O)c2cc(NC(=O)c3ccco3)ccc2N2CCCCC2)c1	-2	-19	2	9	·	·
CN1CCN(c2ccc(NC(=O)c3ccc(-c4cccc([N+](=O)[O-])c4)o3)cc2)CC1	100*	9	-4	i	93*	5
CN(C)C(CNC(=O)CCc1nc2ccccc2s1)c1ccccc1 (stereo unspecified)	33*	-14	5	-267	0	0
Cn1c(N2CCCC2)nc2c1c(=O)[nH]c(=O)n2C	-2	-3	1	12	·	·
CC(C)C(NC(=O)c1ccc(C(C)(C)C)cc1)C(=O)NCCc1ccccn1 (stereo unspecified)	1	-4	1	-4	·	·
O=C(OCC(=O)N1CCN(Cc2ccccc2)CC1)c1cc(Cl)ccc1[N+](=O)[O-]	1	-3	1	-6	·	·
CCOC(=O)C1(CC2CCCCO2)CCN(Cc2nccn2-c2ccc(OC)cc2)CC1 (stereo unspecified)	-4	-4	2	18	·	·
Cc1ccccc1Nc1nc(N)nc(CCl)n1	-1	-24	6	7	·	·
COc1ccc(-n2cc(CNCc3cccnc3)c(-c3cccc(F)c3)n2)cc1	55*	-4	1	-279	404*	2
CC(=O)NC(CC(=O)NCC(c1ccco1)N(C)C)c1ccccc1 (stereo unspecified)	195*	-43	4	i	226*	-1
CC(=O)Nc1c(Br)cc2c(c1Br)Cc1cc(Br)ccc1-2	34*	3	-1	-176	19*	6
CCOC(=O)C1(Cc2cccc(F)c2)CCN(Cc2cnc(C)s2)CC1	22*	-4	2	-113	24*	1
Oc1ccccc1C=NN=C1c2ccccc2-c2ccccc21	-5	15	-4	23	·	·
O=C(CNCCc1ccc(Cl)cc1)Nc1ccc(C(=O)N2CCCCC2)cc1	5	-19	8	-25	·	·
SMILES	MOR-DOR ag	HTR5A inv ctr	HTR5A ag	MOR-DOR inv ag	MOR-DOR ag conf	HTR5A ag counter
COc1ccc(C(CNC(=O)c2ccc(S(=O)(=O)N(C)C)cc2)N(C)C)cc1 (stereo unspecified)	95*	9	-3	i	105*	0
Cc1ccoc1C(=O)N1CCCC(CCC(=O)N2CCN(c3ccccn3)CC2)C1 (stereo unspecified)	0	-17	7	-1	·	·
CCc1c(N)nc(N)nc1Nc1ccccc1C	21*	13	-3	-105	1	5
CC(=O)c1ccc(S(=O)(=O)NCc2ccc(C(=O)NCC(c3ccccc3)N(C)C)cc2)cc1 (stereo unspecified)	55*	-11	4	-292	49*	-4
CC(=O)N=C1C=CC(=CN(O)C(C)(C)Cc2ccccc2)C=C1	0	-37	13	-1	·	·
Cc1ccc(N2CCN(C(=S)c3ccc(-c4cccc([N+](=O)[O-])c4)o3)CC2)cc1	-2	5	-2	11	·	·
O=C1N(c2ccccc2C(F)(F)F)O[C@@]1(c1ccccc1)C1CCCCC1	-3	-21	4	12	·	·
O=C(NCc1ccc2c(c1)OCO2)C1CC(=O)N(CCc2ccccc2)C1 (stereo unspecified)	-1	8	-3	9	·	·
C/C=C(\C)CN1CCC(n2nccc2NC(=O)CCOc2ccccc2)CC1	-1	-6	4	3	·	·
CC(C)(C)OC(=O)N1CCCC(C(=O)Nc2cccc(C(=O)N3CCCCC3)c2)C1 (stereo unspecified)	1	12	-3	-3	·	·
Cc1ccc(OCCOc2ccc(Br)cc2/C=N\NC(N)=O)cc1	20*	-20	8	-98	1	71*
O=C(CCCCCNC(=O)c1ccccc1)C[N+](=O)[O-]	-1	-23	3	6	·	·
CC(Nc1ccc(Br)cc1)C(=O)Nc1cccc(S(=O)(=O)N2CCOCC2)c1 (stereo unspecified)	0	-11	4	1	·	·
CC[n+]1c(/C=C/N(C)c2ccccc2)n(-c2ccccc2)c2ccc(-c3nc4ccccc4s3)cc21	22*	-37	9.9*	-104	-2	-5
CN(C)C(CNC(=O)C1CCN(S(=O)(=O)c2cccc(C(F)(F)F)c2)CC1)c1ccccc1 (stereo unspecified)	22*	0	0	-119	140*	3
CN(C)C(CNC(=O)c1oc2ccccc2c1CSc1ncn[nH]1)c1ccco1 (stereo unspecified)	21*	-2	1	-111	30*	3
O=C(NCc1ccccc1Cl)NCc1ccccc1Cl	0	-9	-1	1	·	·
CCN1CCN(c2ccc([N+](=O)[O-])c(Sc3nc4ccccc4[nH]3)c2)CC1	76*	10	-4	-457	69*	-3
Brc1ccc(-c2csc(-c3c[nH]c4ccccc34)n2)cc1	0	-2	1	-1	·	·
COc1ccc(C(=O)COC(=O)CCN2C(=O)C3C4CC(C(Br)C4Br)C3C2=O)cc1 (stereo unspecified)	-1	24	13	9	·	·
O=C(c1sc2ccccc2c1Cl)N(Cc1ccccc1Cl)C1CCS(=O)(=O)C1 (stereo unspecified)	52*	-12	4	-275	18*	4
Cc1ccc2sc(N(CCCN(C)C)C(=O)c3ccc(S(=O)(=O)N(C)C4CCCCC4)cc3)nc2c1C	31*	5	-2	-163	49*	22*
COc1ccc(CN2CCc3c([nH]c4ccccc34)C2)c(OC)c1C	70*	12	-3	-344	38*	1
